From PubChem BioAssay
TDP1 cell noCPT: qHTS for Inhibitors of human tyrosyl-DNA phosphodiesterase 1 (TDP1): qHTS in cells in absence of CPT; Potency, µM (titrated, usually from 46.2 µM), usual class: inhibitors; hit rate 15% among 420,000; AID 686978, 2013; DT40 Tdp1-/- hTDP1 cells, no CPT, ATP luminescence, 48 h; also: nearly all actives have a fitted effect of over 55% in size
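Readout: luminescence from CellTiter-Glo after 30 min in the dark at RT. Cells: DT40 Tdp1-/- with stable hTDP1, 400/well. Exposure: compounds alone, ≥48 hr, 37 °C.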
IL-1B inflam inh: blocks inflammasome-driven IL-1 beta release | AID 743279 | THP-1 LPS/ATP IL-1B secretion, AlphaLISA, 16 h; hits give low values | activity change, % at 57.5 µM | hit rate 4.7% among 360,000; in the data active = activity change below about -50%; inconclusive = mostly about -30% to -49%
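THP-1 cells pretreated 1 hr with compounds (up to 57.5 uM final), then stimulated with LPS (250 ng/mL final) plus ATP (1.25 mM final); secreted IL-1B measured by AlphaLISA after 16 hr, decreased signal indicating inhibition.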
TDP1 block: inhibitors of human tyrosyl-DNA phosphodiesterase TDP1 | Q9NUW8 | recombinant TDP1, AlphaScreen DNA substrate cleavage | Potency, µM (series often up to 130 µM), usual class: inhibitors | hit rate 0.28% among 350,000 | AID 485290; also: nearly all actives have a fitted effect of over 40% in size
Target sequence (Q9NUW8 whole entry, looked up): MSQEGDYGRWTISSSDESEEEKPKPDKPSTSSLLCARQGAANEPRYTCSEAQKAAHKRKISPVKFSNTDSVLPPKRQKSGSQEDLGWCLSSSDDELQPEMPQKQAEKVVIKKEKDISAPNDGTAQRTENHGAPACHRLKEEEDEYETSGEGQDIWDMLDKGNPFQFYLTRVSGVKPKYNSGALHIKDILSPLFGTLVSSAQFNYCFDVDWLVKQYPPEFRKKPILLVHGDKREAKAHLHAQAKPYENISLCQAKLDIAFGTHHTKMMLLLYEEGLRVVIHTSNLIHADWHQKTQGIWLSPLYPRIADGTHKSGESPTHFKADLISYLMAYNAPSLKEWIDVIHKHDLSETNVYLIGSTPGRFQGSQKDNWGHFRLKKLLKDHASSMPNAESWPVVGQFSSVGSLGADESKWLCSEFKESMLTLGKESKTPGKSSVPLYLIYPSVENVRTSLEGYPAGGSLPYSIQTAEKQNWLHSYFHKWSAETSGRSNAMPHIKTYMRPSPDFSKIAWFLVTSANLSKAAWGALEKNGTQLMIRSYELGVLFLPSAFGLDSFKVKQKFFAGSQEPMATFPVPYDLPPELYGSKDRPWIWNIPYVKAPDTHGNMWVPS
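Recombinant human Tdp1 (E. coli-expressed, 1 nM final) preincubated with compounds 15 min at room temperature, then 5'-biotin/3'-phosphotyrosine-FITC DNA substrate (15 nM final) added for 5 min. AlphaScreen beads (10 ug/ml final) added 10 min; cleavage lowers signal.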
DT40 TDP1 CPT: growth inhibition of DT40 Tdp1-/-;hTDP1 cells with camptothecin (screen for TDP1 inhibitors); chicken DT40 Tdp1-/-;hTDP1 cells + 20 nM CPT, ATP luminescence, 48 h; hit rate 12% among 420,000; Potency, µM (highest dose often 46.2 µM), usual class: inhibitors; AID 686979; also: nearly all actives have a fitted effect of over 55% in size
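Chicken DT40 Tdp1-/- cells stably complemented with human TDP1 were seeded at 400 cells/well in medium containing 20 nM camptothecin, exposed to pin-transferred compounds, and grown at 37 °C for at least 48 hr. Viability was read as ATP luminescence.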
TGFb inhibitor: TGF-b pathway inhibition; HepG2 CAGA-GFP TGF-b/SMAD3 reporter, GFP fluorescence, 18 h; TGF-beta stimulated, 500 pg/mL final; Potency, µM (titrated, usually from 46.1 µM), usual class: inhibitors; AID 588855; hit rate 1.2% among 410,000; also: nearly all actives have a fitted effect of over 65% in size
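Per well, imaged GFP fluorescence of HEPG2 CAGA-GFP cells gives the signal; cells get compound, then TGF-beta (500 pg/mL final), 18 h at 37 degrees C; %Activity versus -TGF-beta and +DMSO controls.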
HepG2 tox: counter-screen for TGF-b inhibitors: cytotoxicity in HepG2 cells. HepG2 CAGA-GFP viability, ATP luminescence, 18 h. Potency, µM (titrated, usually from 46.1 µM), usual class: cytotoxic. hit rate 0.76% among 410,000
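HepG2 CAGA-GFP cells (1000/well, DMEM with 1% FBS) received compound, then TGF-beta at 500 pg/mL final, and were incubated 18 hours at 37 degrees C. Viability was read by CellTiter-Glo luminescence. Media-only wells were set as complete cell-killing and DMSO as no toxicity.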
A number is an active result; 0 = inactive; ? = inconclusive; - = no result shown; [ ] = another dose, or the depositor's remark. Rows were chosen to be rich in hits. Some 18% of all compounds tested hit in one or more screens of this group. Unless noted, calls follow the shape of the dose curve; as a rule, active = well fitted curve in the direction sought with a large enough effect; inconclusive = small, poorly fitted or top-dose-only effect, or another doubt; inactive = no such curve, though single readings can be large; an effect the other way counts as inactive or inconclusive.

SMILES	TDP1 cell noCPT	IL-1B inflam inh	TDP1 block	DT40 TDP1 CPT	TGFb inhibitor	HepG2 tox
CC(O)(c1ccc(F)c(F)c1)c1nc(-c2cccc(C(F)(F)F)c2)cs1 (stereo not drawn)	?	0	-	18µM	?	0
Cc1nc(SCc2nc3ccccc3[nH]2)c2oc3ccccc3c2n1	?	0	0	21µM	0	0
CCOC(=O)c1nn(-c2ccccc2)c(=O)c2c(NC(C)=O)scc12	0	0	0	0	0	3.2µM
Cc1cc(NCCCCO)n2c(nc3ccccc32)c1C#N	0	0	0	0	0	0
O=C(Cn1c(SCc2ccccc2F)nc2cccnc21)Nc1ccc(F)c(Cl)c1	?	-	0	?	?	0
Cc1cccc(NC(=O)c2c(N)sc3c2CCC(C)C3)c1 (stereo not drawn)	0	-	-	?	0	0
Cc1ccc(C(=O)Nc2c(C)cc(-c3ccccc3)oc2=O)cc1	0	0	0	0	0	0
O=C(Nc1ccc(NC(=O)c2ccc([N+](=O)[O-])o2)cc1Cl)c1ccco1	?	-	0	?	0	0
COc1cccc(C2NC(=O)NC(O)(C(F)(F)F)C2C(=O)c2cccnc2)c1OC (stereo not drawn)	0	0	0	0	?	0
CC1CCCN(C(=O)CNS(=O)(=O)c2cccs2)C1 (stereo not drawn)	0	0	-	0	0	0
CCCN(CC(=O)Nc1ccccc1OC)C(=O)Cc1ccc2c(c1)CCC2	?	0	0	18µM	0	0
Cc1ccc(C)c(N2CCN(C(=O)c3ccc4nc(-c5ccco5)c(-c5ccco5)nc4c3)CC2)c1	23µM	?	0	?	0	0
CCOC(=O)c1cnc2c(C)c(C)ccc2c1Nc1ccc(S(=O)(=O)Nc2ncccn2)cc1	0	-93	0	0	0	0
COc1ccc(C(=O)c2ccc(CC#N)s2)cc1	?	0	89µM	?	0	0
COc1ccc(NC(=O)CSc2nc3cccnc3n2C)cc1	0	0	0	0	0	0
O=C(O)c1ccc(NC(=S)NC(=O)c2ccc(-c3ccccc3)cc2)cc1	?	?	-	0	0	0
Nc1cc2nc3ccccc3oc-2cc1=O	1.8µM	0	0	2.1µM	?	4.5µM
CCOC(=O)Cn1nc(C)c(NC(=O)COc2ccc(C)c(C)c2)c1C	?	0	0	0	0	0
Cc1c(N2C(=O)C3C4C=CC(C5CC45)C3C2=O)c(=O)n(-c2ccccc2)n1C (stereo not drawn)	0	0	-	0	0	0
O=C(NC1CCCc2ccccc21)C1CCN(S(=O)(=O)N2CCCCCC2)CC1 (stereo not drawn)	18.4µM	0	0	13µM	0	0
COc1ccc(NS(=O)(=O)c2cccc(C(=O)N3CCOCC3)c2)cc1	0	0	-	0	0	0
COc1ccc(-c2cc(C(=O)N3CCOCC3)c3ccccc3n2)cc1OC	0	0	0	0	0	0
COc1cc(/C=N/O)ccc1Oc1ccc([N+](=O)[O-])cc1[N+](=O)[O-]	18.4µM	0	0	?	0	0
CCOC(=O)NC(NC(=S)Nc1ccc(OC)cc1)C(Cl)(Cl)Cl (stereo not drawn)	0	0	0	0	0	0
CCN(Cc1ccccc1)C(=O)c1[nH]c2ccc(OC)cc2c1C	?	?	-	0	0	0
SMILES	TDP1 cell noCPT	IL-1B inflam inh	TDP1 block	DT40 TDP1 CPT	TGFb inhibitor	HepG2 tox
O=C(NC12CC3CC(CC(C3)C1)C2)C12CC3CC(C1)CC(n1cnc(Cl)n1)(C3)C2	16µM	0	0	21µM	0	0
O=C(Cn1nc(Cl)nc1Cl)c1ccc(F)cc1	0	0	0	0	0	0
Cc1ccc(OC(F)F)c(NC(=O)Nc2cccc(C(F)(F)F)c2)c1	?	-99	0	13µM	?	0
CCOC(=O)/C(C#N)=C/c1c(N2CCN(C)CC2)nc2ccccn2c1=O	0	0	-	0	0	0
Cc1ccc(C2=NN(C(=O)C3CCCO3)C(c3ccco3)C2)cc1 (stereo not drawn)	?	?	0	0	0	0
COC(=O)C(C)N(C(=O)c1ccc(Cl)cc1)c1c(C)cccc1C (stereo not drawn)	?	0	0	14.6µM	?	0
CC(C)NC(=O)C1CCCN(c2ncnc3c2nc2n3CCCCC2)C1 (stereo not drawn)	?	-	0	?	0	0
Brc1ccc(CN2CCN(c3ccccc3)CC2)o1	0	0	-	0	0	0
CSc1ccc(CCNc2ncnc3onc(-c4ccc(Cl)cc4)c23)cc1	10µM	-	0	16µM	?	0
COc1cccc(CN2CCNC(=O)C2CC(=O)NCC2CCOCC2)c1 (stereo not drawn)	0	0	0	0	0	0
COc1ccc(C(=O)NCC2Cc3cccc(-c4cncnc4)c3O2)c(OC)c1OC (stereo not drawn)	?	-	-	0[9.04 µM]	-	-
CC(=O)Nc1ccccc1OCC(=O)c1cc(C)n(Cc2cccs2)c1C	1.46µM	0	0	1.84µM	0	0
CC(=O)N1CCC[C@H]1C(=O)NCC1Cc2cc(-c3cccc(OC(F)(F)F)c3)ccc2O1 (stereo partly drawn)	16µM	-	-	?	-	-
CNC(=O)C1(C(F)(F)F)C/C(=C\Cc2ccccc2)CCCO1 (stereo not drawn)	-	-	0	-	0	0
CCN(CC)c1nc(C#N)cc(-c2ccc(OC)cc2)n1	10µM	0	?	8.2µM	0	0
Cc1cccc(C(=O)NCC(c2cccs2)S(=O)(=O)c2cccs2)c1 (stereo not drawn)	15µM	-	0	?	0	0
Cc1ccc(C)c2nc3sc(C(=O)N4CCOCC4)c(N)c3cc12	?	0	0	?	0	0
CC(C)(C)C(=O)N1CCN(c2ccc([N+](=O)[O-])c(NCc3cccnc3)c2)CC1	4.1µM	0	0	4.1µM	0	0
CC(C)NC(=O)N(C)C[C@H]1Oc2ccc(NS(=O)(=O)c3ccccc3)cc2C(=O)N([C@H](C)CO)C[C@@H]1C	0	0	0	0	0	0
C/C(=N/NC(=O)c1cc(-c2ccc(Br)s2)[nH]n1)c1ccco1	?	-69	0	0	?	0
CN(C)S(=O)(=O)c1ccc(NC(=O)CNc2cc(S(=O)(=O)N3CCCC3)ccc2OCC(F)(F)F)cc1	18.4µM	0	0	20.6µM	?	0
CCc1ccccc1NC(=O)Cn1nc(C(F)(F)F)cc1C1CC1	0	0	0	0	0	0
Cc1ccc(C)c(NC(=S)NC(NC(=O)Cc2cccc3ccccc23)C(Cl)(Cl)Cl)c1 (stereo not drawn)	6.5µM	?	0	8.2µM	3.5µM	2.8µM
COc1ccc(C(O)(C2CCCCC2)C(CN2CCOCC2)c2ccccc2)cc1 (stereo not drawn)	?	0	-	25.9µM	?	0
[O-][n+]1onc2c1CCC(=N/O)/C2=N\Nc1ccccc1	-	-	0	-	-	-
